Test results taken from paper PMC7862700, “An all-to-all approach to the identification of sequence-specific readers for epigenetic DNA modifications on cytosine”.

Legend:
Assay in all cases: DAPPL (digital affinity profiling via proximity ligation, sequencing); 10 mM Tris-HCl pH 7.5, 50 mM NaCl, 1 mM DTT, 4% glycerol, room temperature, 30 min; GST-TFs on glutathione beads, 16-mer random dsDNA library, 0.1% formaldehyde crosslink after washing; high values mean tight binding
Details in all cases: protein: recombinant; tags: N-terminal GST; dsDNA, one strand shown
[1] = target: T1, FLI1 (Homo sapiens, UniProt Q01543 1-452)
T1 sequence: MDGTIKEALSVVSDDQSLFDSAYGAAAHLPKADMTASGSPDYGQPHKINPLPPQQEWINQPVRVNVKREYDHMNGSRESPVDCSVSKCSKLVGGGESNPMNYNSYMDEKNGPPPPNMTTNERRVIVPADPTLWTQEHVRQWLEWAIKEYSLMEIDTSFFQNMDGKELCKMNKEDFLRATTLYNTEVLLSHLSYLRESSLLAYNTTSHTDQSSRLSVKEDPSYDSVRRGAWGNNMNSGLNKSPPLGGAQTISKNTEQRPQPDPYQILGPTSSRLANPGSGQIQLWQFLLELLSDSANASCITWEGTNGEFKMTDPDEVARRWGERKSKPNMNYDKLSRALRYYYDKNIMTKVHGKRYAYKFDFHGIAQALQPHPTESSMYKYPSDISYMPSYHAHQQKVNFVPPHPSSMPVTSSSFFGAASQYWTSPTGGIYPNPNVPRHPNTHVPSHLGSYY
Summary of the method: (§1)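 Pools were built from human transcription factors expressed in yeast as GST fusions, captured on glutathione beads and DNA-barcoded, along with a tag-only sample. Incubation with 200 nmole of a 16-mer random double-stranded DNA library lasted 30 min at room temperature in Tris/NaCl/DTT/glycerol buffer, and was followed by washing, 0.1% formaldehyde crosslinking, proximity ligation, PCR amplification and Illumina NextSeq500 sequencing. Binding signal is the quotient of each hexamer's read frequency for a factor and its frequency for the tag-only sample.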

[2] = target: T2, ELK1 (Homo sapiens, UniProt P19419 1-428)
T2 sequence: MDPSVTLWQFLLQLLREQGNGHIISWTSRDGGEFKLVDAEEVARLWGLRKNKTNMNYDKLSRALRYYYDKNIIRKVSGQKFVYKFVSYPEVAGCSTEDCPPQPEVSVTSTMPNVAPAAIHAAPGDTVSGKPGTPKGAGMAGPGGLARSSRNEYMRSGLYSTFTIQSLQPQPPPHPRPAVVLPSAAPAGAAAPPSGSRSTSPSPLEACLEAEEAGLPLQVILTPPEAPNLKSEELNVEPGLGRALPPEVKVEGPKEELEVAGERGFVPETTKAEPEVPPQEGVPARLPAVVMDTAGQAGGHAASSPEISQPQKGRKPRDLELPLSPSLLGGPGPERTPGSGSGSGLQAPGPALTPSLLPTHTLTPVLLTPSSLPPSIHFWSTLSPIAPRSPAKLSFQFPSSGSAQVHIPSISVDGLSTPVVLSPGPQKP
Summary of the method: as §1

[3] = target: T3, GABPA (Homo sapiens, UniProt Q06546 1-454)
T3 sequence: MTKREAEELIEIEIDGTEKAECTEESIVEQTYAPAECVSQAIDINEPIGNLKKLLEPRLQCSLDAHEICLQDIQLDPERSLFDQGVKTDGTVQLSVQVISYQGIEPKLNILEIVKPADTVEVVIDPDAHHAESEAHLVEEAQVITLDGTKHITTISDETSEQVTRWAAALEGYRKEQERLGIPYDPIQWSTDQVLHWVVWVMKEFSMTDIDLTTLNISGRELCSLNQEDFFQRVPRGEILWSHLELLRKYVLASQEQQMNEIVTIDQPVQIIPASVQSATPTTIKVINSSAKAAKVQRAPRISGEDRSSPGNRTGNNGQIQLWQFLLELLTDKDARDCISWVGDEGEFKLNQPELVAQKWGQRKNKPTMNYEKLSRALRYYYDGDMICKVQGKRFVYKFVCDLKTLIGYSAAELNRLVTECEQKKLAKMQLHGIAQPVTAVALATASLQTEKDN
Summary of the method: as §1

[4] = target: T4, ERG (Homo sapiens, UniProt P11308 1-479)
T4 sequence: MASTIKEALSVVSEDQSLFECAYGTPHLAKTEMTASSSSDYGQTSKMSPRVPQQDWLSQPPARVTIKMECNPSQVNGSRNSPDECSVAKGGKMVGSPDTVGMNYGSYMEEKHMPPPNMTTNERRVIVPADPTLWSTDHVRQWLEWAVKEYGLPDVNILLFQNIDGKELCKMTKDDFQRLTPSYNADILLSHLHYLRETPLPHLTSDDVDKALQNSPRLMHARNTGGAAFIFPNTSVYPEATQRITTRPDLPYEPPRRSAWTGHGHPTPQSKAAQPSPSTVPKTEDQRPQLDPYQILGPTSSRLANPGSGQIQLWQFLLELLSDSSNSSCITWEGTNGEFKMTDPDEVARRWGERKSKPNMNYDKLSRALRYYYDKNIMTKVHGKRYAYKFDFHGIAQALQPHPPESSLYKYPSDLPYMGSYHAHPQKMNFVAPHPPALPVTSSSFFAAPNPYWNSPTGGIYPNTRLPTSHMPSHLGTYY
Summary of the method: as §1

[5] = target: ELF1 (Homo sapiens, UniProt P32519 1-619)
Summary of the method: as §1

[6] = target: T5, EHF (Homo sapiens, UniProt Q9NZC4 1-300)
T5 sequence: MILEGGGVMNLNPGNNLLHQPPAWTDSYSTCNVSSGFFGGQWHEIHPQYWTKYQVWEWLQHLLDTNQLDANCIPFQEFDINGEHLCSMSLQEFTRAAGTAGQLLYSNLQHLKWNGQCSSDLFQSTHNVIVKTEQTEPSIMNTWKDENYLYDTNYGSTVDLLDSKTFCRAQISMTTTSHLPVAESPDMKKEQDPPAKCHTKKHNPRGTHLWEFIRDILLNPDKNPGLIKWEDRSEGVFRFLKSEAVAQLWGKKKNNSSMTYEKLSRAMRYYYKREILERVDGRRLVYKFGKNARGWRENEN
Summary of the method: as §1

[7] = target: SPI1 (Homo sapiens, UniProt P17947 1-270)
Summary of the method: as §1

[8] = target: SPIB (Homo sapiens, UniProt Q01892 1-262)
Summary of the method: as §1

[9] = target: T6, ELK3 (Homo sapiens, UniProt P41970 1-407)
T6 sequence: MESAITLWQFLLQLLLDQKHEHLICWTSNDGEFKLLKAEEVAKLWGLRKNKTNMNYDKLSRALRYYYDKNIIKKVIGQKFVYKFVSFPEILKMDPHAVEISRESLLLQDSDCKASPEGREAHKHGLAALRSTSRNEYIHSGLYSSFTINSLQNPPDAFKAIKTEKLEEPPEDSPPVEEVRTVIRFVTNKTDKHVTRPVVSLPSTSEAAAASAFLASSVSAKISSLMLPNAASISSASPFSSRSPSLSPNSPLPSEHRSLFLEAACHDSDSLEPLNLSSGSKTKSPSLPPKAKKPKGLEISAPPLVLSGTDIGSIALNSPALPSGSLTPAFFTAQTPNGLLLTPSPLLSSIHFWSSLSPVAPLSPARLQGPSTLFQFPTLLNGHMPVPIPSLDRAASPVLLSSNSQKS
Summary of the method: as §1

Sequence of SPIB (Q01892 whole entry): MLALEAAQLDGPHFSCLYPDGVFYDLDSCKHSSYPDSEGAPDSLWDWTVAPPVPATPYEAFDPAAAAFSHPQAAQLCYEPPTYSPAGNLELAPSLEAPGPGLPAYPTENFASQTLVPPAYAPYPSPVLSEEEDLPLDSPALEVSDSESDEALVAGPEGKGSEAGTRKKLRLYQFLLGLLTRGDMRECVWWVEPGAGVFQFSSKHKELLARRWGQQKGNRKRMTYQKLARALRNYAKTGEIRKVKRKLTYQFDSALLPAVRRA
Sequence of ELF1 (P32519 whole entry): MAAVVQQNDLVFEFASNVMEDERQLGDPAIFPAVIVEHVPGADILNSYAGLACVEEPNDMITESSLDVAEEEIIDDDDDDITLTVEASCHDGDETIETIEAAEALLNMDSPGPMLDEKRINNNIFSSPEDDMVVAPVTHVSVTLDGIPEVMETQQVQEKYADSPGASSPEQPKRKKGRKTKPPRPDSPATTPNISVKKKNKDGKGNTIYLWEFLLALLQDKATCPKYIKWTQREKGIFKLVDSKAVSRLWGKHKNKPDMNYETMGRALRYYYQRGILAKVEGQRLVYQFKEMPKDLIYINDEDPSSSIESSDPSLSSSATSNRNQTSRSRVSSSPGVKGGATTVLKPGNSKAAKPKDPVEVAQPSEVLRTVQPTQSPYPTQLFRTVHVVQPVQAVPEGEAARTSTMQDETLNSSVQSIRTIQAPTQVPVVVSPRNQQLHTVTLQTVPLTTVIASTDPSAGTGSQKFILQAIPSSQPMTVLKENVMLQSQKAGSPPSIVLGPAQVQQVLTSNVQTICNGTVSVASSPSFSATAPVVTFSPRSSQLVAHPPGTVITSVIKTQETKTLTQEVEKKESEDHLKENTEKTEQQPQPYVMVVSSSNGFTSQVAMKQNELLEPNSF

TTGTTT
binding signal [1]: 1.46 fold enrichment (6-mer frequency, TF over GST control) | binding signal [2]: 1.45 fold enrichment (6-mer frequency, TF over GST control) | binding signal [3]: 1.36 fold enrichment (6-mer frequency, TF over GST control) | binding signal [4]: 1.6 fold enrichment (6-mer frequency, TF over GST control) | binding signal [5]: 1.37 fold enrichment (6-mer frequency, TF over GST control) | binding signal [6]: 1.51 fold enrichment (6-mer frequency, TF over GST control) | binding signal [7]: 1.28 fold enrichment (6-mer frequency, TF over GST control) | binding signal [8]: 1.52 fold enrichment (6-mer frequency, TF over GST control) | binding signal [9]: 1.49 fold enrichment (6-mer frequency, TF over GST control)

CTATCT
binding signal [1]: 1.26 fold enrichment (6-mer frequency, TF over GST control) | binding signal [2]: 1.43 fold enrichment (6-mer frequency, TF over GST control) | binding signal [3]: 1.34 fold enrichment (6-mer frequency, TF over GST control) | binding signal [4]: 1.29 fold enrichment (6-mer frequency, TF over GST control) | binding signal [5]: 1.34 fold enrichment (6-mer frequency, TF over GST control) | binding signal [6]: 1.54 fold enrichment (6-mer frequency, TF over GST control) | binding signal [7]: 1.42 fold enrichment (6-mer frequency, TF over GST control) | binding signal [8]: 1.28 fold enrichment (6-mer frequency, TF over GST control) | binding signal [9]: 1.48 fold enrichment (6-mer frequency, TF over GST control)

GCCTCG
binding signal [1]: 1.41 fold enrichment (6-mer frequency, TF over GST control) | binding signal [2]: 1.26 fold enrichment (6-mer frequency, TF over GST control) | binding signal [3]: 1.34 fold enrichment (6-mer frequency, TF over GST control) | binding signal [4]: 1.45 fold enrichment (6-mer frequency, TF over GST control) | binding signal [5]: 1.42 fold enrichment (6-mer frequency, TF over GST control) | binding signal [6]: 1.3 fold enrichment (6-mer frequency, TF over GST control) | binding signal [7]: 1.21 fold enrichment (6-mer frequency, TF over GST control) | binding signal [8]: 1.19 fold enrichment (6-mer frequency, TF over GST control) | binding signal [9]: 1.26 fold enrichment (6-mer frequency, TF over GST control)

CCCTAT
binding signal [1]: 1.33 fold enrichment (6-mer frequency, TF over GST control) | binding signal [2]: 1.33 fold enrichment (6-mer frequency, TF over GST control) | binding signal [3]: 1.32 fold enrichment (6-mer frequency, TF over GST control) | binding signal [4]: 1.32 fold enrichment (6-mer frequency, TF over GST control) | binding signal [5]: 1.32 fold enrichment (6-mer frequency, TF over GST control) | binding signal [6]: 1.25 fold enrichment (6-mer frequency, TF over GST control) | binding signal [7]: 1.45 fold enrichment (6-mer frequency, TF over GST control) | binding signal [8]: 1.35 fold enrichment (6-mer frequency, TF over GST control) | binding signal [9]: 1.46 fold enrichment (6-mer frequency, TF over GST control)

CCTCCA
binding signal [1]: 1.37 fold enrichment (6-mer frequency, TF over GST control) | binding signal [2]: 1.5 fold enrichment (6-mer frequency, TF over GST control) | binding signal [3]: 1.23 fold enrichment (6-mer frequency, TF over GST control) | binding signal [4]: 1.38 fold enrichment (6-mer frequency, TF over GST control) | binding signal [5]: 1.37 fold enrichment (6-mer frequency, TF over GST control) | binding signal [6]: 1.33 fold enrichment (6-mer frequency, TF over GST control) | binding signal [7]: 1.28 fold enrichment (6-mer frequency, TF over GST control) | binding signal [8]: 1.3 fold enrichment (6-mer frequency, TF over GST control) | binding signal [9]: 1.37 fold enrichment (6-mer frequency, TF over GST control)

ACAATT
binding signal [1]: 1.33 fold enrichment (6-mer frequency, TF over GST control) | binding signal [2]: 1.27 fold enrichment (6-mer frequency, TF over GST control) | binding signal [3]: 1.15 fold enrichment (6-mer frequency, TF over GST control) | binding signal [4]: 1.32 fold enrichment (6-mer frequency, TF over GST control) | binding signal [5]: 1.32 fold enrichment (6-mer frequency, TF over GST control) | binding signal [6]: 1.23 fold enrichment (6-mer frequency, TF over GST control) | binding signal [7]: 1.23 fold enrichment (6-mer frequency, TF over GST control) | binding signal [8]: 1.2 fold enrichment (6-mer frequency, TF over GST control) | binding signal [9]: 1.25 fold enrichment (6-mer frequency, TF over GST control)

CTGACT
binding signal [1]: 1.25 fold enrichment (6-mer frequency, TF over GST control) | binding signal [2]: 1.26 fold enrichment (6-mer frequency, TF over GST control) | binding signal [3]: 1.29 fold enrichment (6-mer frequency, TF over GST control) | binding signal [4]: 1.22 fold enrichment (6-mer frequency, TF over GST control) | binding signal [5]: 1.32 fold enrichment (6-mer frequency, TF over GST control) | binding signal [6]: 1.31 fold enrichment (6-mer frequency, TF over GST control) | binding signal [7]: 1.27 fold enrichment (6-mer frequency, TF over GST control) | binding signal [8]: 1.43 fold enrichment (6-mer frequency, TF over GST control) | binding signal [9]: 1.26 fold enrichment (6-mer frequency, TF over GST control)
